In ChEMBL document CHEMBL3988442, “University of Dundee, Small-Polar-MMV Screening Library” (2021):
Out of some 48,000 compounds screened, about 13,000 (27%) showed an effect of 50% or more. This is one part of the list.

These compounds were tested on Wolbachia pipientis (assay: Anti-Wolbachia Cell-Based Screen). Settings: 5 µM.
Format: functional
Set-up: scale not given: in the data most compounds retested in dose-response had high values

| Compound | Percent Effect [%] |
| --- | --- |
| CCS(=O)(=O)N1Cc2[nH]nc(COCc3cccnc3)c2C1.O=C(O)C(F)(F)F | 98.27 |
| CC(Cc1cccs1)C(=O)NCc1cccc(N2CCCC2=O)c1 (centres undefined) | 1.255 |
| CCc1csc(C2CCCN(C(=O)c3ccc(=O)n(CC)n3)C2)n1 (centres undefined) | 101.1 |
| CS(=O)(=O)N1CCO[C@@H]2CN(C(=O)Cc3cccs3)CC[C@@H]2C1 | 99.33 |
| Cn1c(CN2CCCC(Cn3cc(CCO)nn3)C2)cc2ccccc21 (centres undefined) | -3.517 |
| COCC(=O)N1CC(C(=O)NCC2CC2)C2(CCOCC2)C1 (centres undefined) | 104.6 |
| CC(NC(=O)N1CCN(CCc2ccccc2)CC1)c1nncn1C (centres undefined) | -0.7448 |
| CNC(=O)NC(=O)C(NCc1ccccc1)c1ccccc1 (centres undefined) | 7.195 |
| O=C(N[C@@H]1CN(c2ncccn2)C[C@@H]2CCCO[C@@H]21)c1ccncc1.O=C(O)C(F)(F)F.O=C(O)C(F)(F)F | -5.975 |
| CCc1cnc(N2CC[C@@H]3CN(CCC(C)C)S(=O)(=O)[C@@H]3CC2)nc1.O=C(O)C(F)(F)F | -2.106 |
| Cc1ccnc(Cn2cc(-c3cccc(C(C)N(C)C)c3)nn2)c1 (centres undefined) | 12.93 |
| COCCn1nc(C(=O)N2CCCC2c2cccc(F)c2)ccc1=O (centres undefined) | 1.762 |
| Cc1nc(CN2C(=O)CC[C@@H]3[C@H]2CCN3C2CCOC2)cs1.O=C(O)C(F)(F)F (some centres undefined) | 91.6 |
| COCCN1CCc2ncc(CNc3cc(N(C)C)ncn3)n2CC1 | -5.126 |
| CN(C)C(=O)CO[C@H]1CN(Cc2nccs2)[C@@H]2COC[C@H]12.O=C(O)C(F)(F)F | 104.4 |
| CN(c1ccc(F)c(F)c1)S(=O)(=O)c1cc2c(c(C(=O)O)c1)OCCO2 | -16.04 |
| c1cc(-c2ccc3c(c2)CCC32CCNCC2)ccn1 | -7.075 |
| CCc1noc(C)c1C(=O)N(C)Cc1ncc(C)c(OC)c1C | -4.169 |
| Cn1nc(Cn2ccnc2)c2c1CN(C(=O)c1ccoc1)C2.O=C(O)C(F)(F)F | -63.76 |
| CCOCCCNC(=O)c1nn(CC)cc1Cl | 13.91 |
| CN1CCN(Cc2cnn(-c3ccc(F)cc3)c2)[C@H]2CS(=O)(=O)C[C@H]21 | -6.219 |
| Cc1ccc(CNC(=O)C2CCCCN2C(=O)OC(C)(C)C)cn1 (centres undefined) | 1.092 |

| Compound | Percent Effect [%] |
| --- | --- |
| CC(C)OCCS(=O)(=O)c1nccn1-c1cccc(F)c1 | -15.74 |
| CCCc1cc(C(=O)N2CCC3(CCCN(CCOC)C3=O)C2)cs1 (centres undefined) | 13.33 |
| CN(Cc1cncnc1)[C@@H]1CN(C(=O)c2ccco2)[C@@H]2CCCO[C@H]12.O=C(O)C(F)(F)F | 99.89 |
| CC(C)c1cc(N2CCSCC2)n2nccc2n1 | -0.2231 |
| CC1CCCN(S(=O)(=O)NCCCn2ccc3ccccc32)C1 (centres undefined) | -2.865 |
| COc1ccccc1CC1CCN(C(=O)CCc2ccccn2)CC1 | -10.18 |
| Cc1c(I)cccc1C(=O)NCc1nnc[nH]1 | -11.57 |
| COc1ccc(NC(=O)NCc2cccc(N(C)C)n2)c(Cl)c1 | 3.933 |
| COCCN1C[C@@H](C(=O)O)[C@H](c2ccccc2C)C1 | -9.465 |
| CN1C(=O)[C@H]2CC[C@@H]1CN(C(=O)c1nnc3n1CCCCC3)C2 | 10.69 |
| COCCCC(=O)N1CCC(Nc2cccnn2)CC1 | 100.5 |
| CCN1CCOCC2(CCCN(c3nncs3)C2)C1 (centres undefined) | -9.534 |
| CCc1cc(CNC(=O)N(C2CC2)C(C)c2ccco2)on1 (centres undefined) | -6.882 |
| CCc1nn2c(=N)c(C#N)n[nH]c2c1-c1ccc(OC)cc1 | 103 |
| CCCc1ccc(C(C)Nc2ncnc3c2CCNC3)cc1 (centres undefined) | -93.4 |
| COc1cccc2sc(N3CCN(C(=O)c4cc(C)on4)CC3)nc12 | 127.7 |
| Cc1cccc2nc(C(=O)N3CCC(Nc4cccnn4)CC3)cn12 | -6.08 |
| CCc1sc(C(=O)Nc2cnn(CC(N)=O)c2)cc1C | -1.226 |
| COc1ccc(C)cc1-c1[nH]c2ccccc2c1C(=O)O | 86.15 |
| Cc1ccccc1C(=O)NC[C@@H]1CCN(C(=O)CN2CCCC2)C[C@H]1O | 2.188 |
| COc1ccccc1C1CCN(C(=O)CN2C(=O)OC(C)(C)C2=O)CC1 | 112.8 |
| O=C(c1cccnc1SC/C=C/c1ccccc1)N1CCOCC(O)C1 (centres undefined) | 8.468 |

| Compound | Percent Effect [%] |
| --- | --- |
| CC(=O)Nc1nc(C(=O)N2CCCC2c2noc(C)n2)cs1 (centres undefined) | 1.192 |
| CCc1cnc(N2CCN(Cc3ccon3)CC2)s1 | -1.549 |
| CC(=O)N1CCC(Cc2cnc(Nc3cc(C)on3)cn2)CC1 | 121.6 |
| CCn1nc(C)cc1C(=O)N1C[C@@H]2C[C@@H](C)O[C@@H]2C1.O=C(O)C(F)(F)F | 99.49 |
| CC(C)Cn1cc(NC(=O)NCC2CCN(c3ccccc3)C2)cn1 (centres undefined) | -4.161 |
| Cc1ccc(-n2nnnc2C2(NCc3ccco3)CCCC2)cc1 | 2.087 |
| Cc1csc(CNc2nc3c(s2)c(C)nn3C)n1 | -2.391 |
| CC(CNC(=O)c1cc(C2CC2)on1)N1CCc2ccccc21 (centres undefined) | 110.3 |
| CCOc1ccc(NC(=O)c2[nH]c(C)cc2C)cc1CO | -6.246 |
| CN(C)CC1CN(Cc2c(Cl)ccc3cccnc23)CCO1 (centres undefined) | -12.27 |
| Cc1cnn(CCC(=O)NCc2ccc(N(C)C)c(C)c2)c1 | 4.786 |
| Cc1ccc(Cn2cc(C)c(N)n2)cc1 | 101.5 |
| COc1nccc(N2CCN(Cc3ccc(C)cc3)C(=O)C2)c1C#N | 5.242 |
| Cc1occc1C(=O)N1CCC(C(O)c2ccc(F)cc2)CC1 (centres undefined) | -2.674 |
| CCc1cc(C(=O)N2CCC3(CCCN(CCOC)C3=O)C2)cs1 (centres undefined) | -4.642 |
| CC(=O)NCC(=O)N1CCc2c(CNc3ncccn3)cncc2C1.Cl | -3.566 |
| NC(=O)NC(CC(=O)N1CCc2sccc2C1)c1cccc(Br)c1 (centres undefined) | 93.59 |
| Cc1oc2nc[nH]c(=O)c2c1C(=O)N1CCCC(n2cccn2)C1 (centres undefined) | -6.627 |
| CCS(=O)(=O)N1CCC2(CCC(N3CCCC3)c3ccccc32)CC1.O=C(O)C(F)(F)F (centres undefined) | 6.992 |
| CCN(C)c1ccc(C(=O)N(CCOC)Cc2ccccn2)cc1 | -4.982 |
| Cn1cc(CN2C[C@@H]3COC[C@]3(C(=O)N3CCCO3)C2)cn1 | -0.6058 |
| CCOCc1ncn2c1CN(C(=O)Nc1ccccc1CC)CC2 | 104.8 |

| Compound | Percent Effect [%] |
| --- | --- |
| O=C1NCC2(CCCN(C(=O)c3ccc4c(c3)OCCO4)CC2)O1 (centres undefined) | 12.75 |
| O=C(c1cc(-c2cn[nH]c2)nc2ccc(F)cc12)N1CCSCC1 | 9.042 |
| CCN(C(=O)CS(=O)(=O)Cc1cc(Cl)c2c(c1)OCCCO2)C1CC1 | 3.578 |
| Fc1cccc(Cl)c1CN1CCC(c2n[nH]c3ncccc23)CC1 | 100.4 |
| COC(=O)C1CCCN1C(=O)c1ccc(Cl)cc1F (centres undefined) | 16.38 |
| CN1C(=O)CO[C@H](c2ccc(NC(=O)c3cccnc3)cc2)[C@H]1CO | -10.51 |
| Cc1nc(CNC(=O)NCC(O)c2cccc(Cl)c2)cs1 (centres undefined) | -14.28 |
| Cc1cc(C(=O)N2CCNC(c3ccccc3)C2)c2ccc(F)cc2n1 (centres undefined) | 81.03 |
| CCN1CCCc2cc(CN3CCc4c(nc(C)[nH]c4=O)C3)ccc21 | 149.4 |
| Cn1cccc1C(=O)N1CCC(c2nnc(Cn3ccnc3)n2C)CC1 | 89.43 |
| Cc1nnc2n1CCN(Cc1c(Cl)ccc3cccnc13)C2 | -10.28 |
| O=C(O)C(F)(F)F.O=C(O)C(F)(F)F.O=C(c1ccnnc1)N1CCN(Cc2ccncc2)c2ncccc2C1 | 96.92 |
| CC(=O)NCCSCCOc1cccc(Br)c1 | -2.574 |
| CC(C)Oc1cccc(CN(C)C(=O)Nc2cccn(C)c2=O)c1 | -28.92 |
| Cc1cccc(C(C)(C)NC(=O)CS(=O)(=O)CC(C)C)c1 | 15.34 |
| CSC1(CNC(=O)N(C)Cc2sccc2C)CCOCC1 | 7.6 |
| CCn1c(C)nnc1CN(C)C1CCN(Cc2sc(C)nc2C)C1 (centres undefined) | 1.106 |
| Cc1csc(CNC(=O)NC2CCCN(S(C)(=O)=O)C2)n1 (centres undefined) | -1.577 |
| O=C(NCCCN1CCOCC1)c1ccn(-c2ccc3ccccn23)n1.O=C(O)C(F)(F)F | -6.828 |
| CCCOCC1CCN(C(=O)Cn2cccc(OC)c2=O)C1 (centres undefined) | -15.28 |
| Cc1ccc(S(=O)(=O)NC[C@H]2OC[C@@H](NCc3ccccn3)[C@@H]2O)cc1 | 0.9418 |
| CCN(CC1=CCN(C)CC1)C(=O)CCOC | 97.45 |

| Compound | Percent Effect [%] |
| --- | --- |
| CCOc1cc(CNCc2cnc(C)cn2)c(Cl)cc1OC(C)C | -9.744 |
| Cc1csc(C2(NCc3nc(-c4ccco4)no3)CCCC2)n1 | -16 |
| O=C(NCC1CCOCC1)[C@H]1C[C@@H]2CCN(Cc3ccccc3)C[C@H]2O1.O=C(O)C(F)(F)F | 108.7 |
| Cc1cccc2c1OCCCC2NCc1nnc2n1CCCCC2 (centres undefined) | -7.858 |
| Clc1cccc(OCCCN2CCOC(Cn3cncn3)C2)c1 (centres undefined) | 125.7 |
| CNC(=O)N1CCC2(CC1)CN(C(C)C)Cc1cc(F)ccc12.Cl | -6.692 |
| Cc1nc(CN2CCOCC3(CCN(c4cccnc4)CC3)C2)cs1.O=C(O)C(F)(F)F.O=C(O)C(F)(F)F | 4.008 |
| Cc1ccc(CN(C)C(=O)c2cc3c(c(S(N)(=O)=O)c2)CCC3)o1 | -13.85 |
| CN(C)CC(=O)N1CCCC1c1cncc(Oc2ccc(F)cc2)n1 (centres undefined) | 102.5 |
| Cc1nc(C)c(CCNC(=O)NC2CC(=O)N(C(C)(C)C)C2)s1 (centres undefined) | -0.9476 |
| Cc1n[nH]c(C2CN(C(=O)c3cc(C)sc3C)CCO2)n1 (centres undefined) | -9.628 |
| CCn1cnnc1CNC(=O)NC(c1ccccc1)C1CCCC1 (centres undefined) | 9.923 |
| COc1ccc(NC(=O)C2OC(c3cccs3)=NN2C(C)=O)cc1OC (centres undefined) | 133.2 |
| COCCN1CCCC2(CCN(c3nc(C)nc4ccsc34)C2)C1=O (centres undefined) | -7.564 |
| CC(C)CNC(=O)c1cc2c(s1)CCN2Cc1cccnc1 | -6.846 |
| Cn1cc(CN2CCc3c(COCc4ccncc4)cncc3C2)cn1 | 11 |
| c1nc(N2CCCCC2Cn2cncn2)c2sccc2n1 (centres undefined) | 0.3831 |
| CC(C)(C)C(=O)N1C[C@H](c2ccsc2)[C@H]2CN(C3CCCC3)CC[C@H]21.Cl | 191.9 |
| CS(=O)(=O)Cc1nc(C2CC2)nn1-c1ccccn1 | -14.62 |
| O=C(CCn1cncn1)N1CCC2(CC1)[C@H](O)C[C@@H]2OCCO | -12.21 |
| O=C(c1ccc(F)c(Cl)c1)N1C[C@@H]2CC[C@H](C1)N(Cc1ccccc1)C2 | 2.522 |
